# Measurements as given in ChEMBL document CHEMBL2218924, “A broad activity screen in support of a chemogenomic map for kinase signalling research and drug discovery” (Biochem J, 2013).
# Tests used:
# [1] = target: Protein kinase C alpha type (Homo sapiens) (UniProt P17252); conditions: at 1 µM
# [2] = target: Protein kinase C alpha type (Homo sapiens) (UniProt P17252); conditions: at 10 µM
# [3] = target: Protein kinase C beta type (Homo sapiens) (UniProt P05771); conditions: at 1 µM
# [4] = target: Protein kinase C beta type (Homo sapiens) (UniProt P05771); conditions: at 10 µM
# [5] = target: Protein kinase C beta type (Homo sapiens) (UniProt P05771); conditions: at 1 µM; remark: listed apart in the source
# [6] = target: Protein kinase C beta type (Homo sapiens) (UniProt P05771); conditions: at 10 µM; remark: listed apart in the source
# [7] = target: Protein kinase C gamma type (Homo sapiens) (UniProt P05129); conditions: at 1 µM
# [8] = target: Protein kinase C gamma type (Homo sapiens) (UniProt P05129); conditions: at 10 µM
# [9] = target: Protein kinase C delta type (Homo sapiens) (UniProt Q05655); conditions: at 1 µM
# [10] = target: Protein kinase C delta type (Homo sapiens) (UniProt Q05655); conditions: at 10 µM
# Chain of Protein kinase C delta type (Homo sapiens) (Q05655 whole entry, looked up): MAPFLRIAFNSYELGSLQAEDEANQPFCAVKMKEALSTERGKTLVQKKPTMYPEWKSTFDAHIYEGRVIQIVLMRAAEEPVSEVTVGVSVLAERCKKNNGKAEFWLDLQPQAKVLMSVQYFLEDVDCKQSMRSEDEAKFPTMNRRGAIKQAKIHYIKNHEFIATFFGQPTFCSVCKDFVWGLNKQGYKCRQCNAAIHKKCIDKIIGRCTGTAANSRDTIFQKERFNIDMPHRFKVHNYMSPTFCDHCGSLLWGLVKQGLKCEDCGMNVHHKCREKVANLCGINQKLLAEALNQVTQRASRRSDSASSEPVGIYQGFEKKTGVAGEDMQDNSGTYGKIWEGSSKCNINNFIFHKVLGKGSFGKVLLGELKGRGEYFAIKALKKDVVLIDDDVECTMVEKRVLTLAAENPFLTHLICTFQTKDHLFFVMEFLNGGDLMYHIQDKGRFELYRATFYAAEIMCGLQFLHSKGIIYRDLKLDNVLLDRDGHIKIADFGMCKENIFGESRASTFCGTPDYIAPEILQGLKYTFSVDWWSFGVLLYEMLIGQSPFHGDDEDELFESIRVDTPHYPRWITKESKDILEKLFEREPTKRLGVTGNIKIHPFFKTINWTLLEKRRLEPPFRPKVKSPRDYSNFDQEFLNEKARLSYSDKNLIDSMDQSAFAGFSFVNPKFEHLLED
# Chain of Protein kinase C beta type (Homo sapiens) (P05771 2-671 limits assumed): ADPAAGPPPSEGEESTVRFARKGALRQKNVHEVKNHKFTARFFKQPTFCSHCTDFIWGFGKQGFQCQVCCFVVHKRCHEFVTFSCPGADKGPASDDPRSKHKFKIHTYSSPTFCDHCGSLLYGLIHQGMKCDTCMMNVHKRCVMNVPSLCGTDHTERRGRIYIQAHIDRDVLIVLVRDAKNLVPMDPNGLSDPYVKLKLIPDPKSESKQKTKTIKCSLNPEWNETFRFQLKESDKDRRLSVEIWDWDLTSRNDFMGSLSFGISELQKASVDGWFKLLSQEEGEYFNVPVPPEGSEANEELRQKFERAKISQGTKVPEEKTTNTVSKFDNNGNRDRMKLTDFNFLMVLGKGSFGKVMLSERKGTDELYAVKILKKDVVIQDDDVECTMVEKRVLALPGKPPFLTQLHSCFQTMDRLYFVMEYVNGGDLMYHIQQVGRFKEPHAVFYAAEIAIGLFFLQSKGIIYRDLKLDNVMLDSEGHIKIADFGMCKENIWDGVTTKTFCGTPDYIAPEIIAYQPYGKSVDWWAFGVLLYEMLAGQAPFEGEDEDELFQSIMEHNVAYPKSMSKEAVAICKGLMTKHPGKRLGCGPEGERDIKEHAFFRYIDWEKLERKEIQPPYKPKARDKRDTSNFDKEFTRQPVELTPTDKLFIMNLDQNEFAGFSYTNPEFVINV
smiles,measurement,setting,value
COc1ccc(Cl)cc1NC(=O)Nc1cc(C)nc2ccccc12,residual activity,[1],98%
same,residual activity,[2],98%
COc1ccc2c(c1)c(C1=C(c3c[nH]c4ccccc34)C(=O)NC1=O)cn2CCCN(C)C,residual activity,[1],-1%
same,residual activity,[2],0%
same,residual activity,[3],4%
same,residual activity,[4],-1%
same,residual activity,[5],4%
same,residual activity,[6],3%
same,residual activity,[7],3%
same,residual activity,[8],0%
same,residual activity,[9],3%
same,residual activity,[10],-1%
O=c1cc(N2CCOCC2)oc2c1ccc1ccccc12,residual activity,[1],102%
same,residual activity,[2],96%
same,residual activity,[3],104%
same,residual activity,[4],95%
same,residual activity,[5],95%
same,residual activity,[6],92%
same,residual activity,[9],100%
same,residual activity,[10],98%
O=C1Cc2c([nH]c3ccc([N+](=O)[O-])cc23)-c2ccccc2N1,residual activity,[1],100%
same,residual activity,[2],105%
O=C1NC(=O)c2c1c1c3ccccc3[nH]c1n1cncc21,residual activity,[1],97%
same,residual activity,[2],84%
same,residual activity,[7],71%
same,residual activity,[8],56%
same,residual activity,[9],79%
same,residual activity,[10],70%
CC(C)(C)c1nc2c3ccc(F)cc3c3c(=O)[nH]ccc3c2[nH]1,residual activity,[1],65%
same,residual activity,[2],62%
same,residual activity,[7],40%
same,residual activity,[8],46%
same,residual activity,[9],54%
same,residual activity,[10],63%
COc1cc2nccc(Oc3ccc(NC(=S)NC(=O)c4ccccc4C)cc3)c2cc1OC,residual activity,[1],99%
same,residual activity,[2],99%
same,residual activity,[5],98%
same,residual activity,[6],101%
same,residual activity,[9],98%
same,residual activity,[10],101%
Nc1nc(Nc2ccc(S(N)(=O)=O)cc2)nn1C(=O)c1c(F)cccc1F,residual activity,[1],63%
same,residual activity,[2],18%
same,residual activity,[6],54%
same,residual activity,[7],61%
same,residual activity,[8],19%
same,residual activity,[9],70%
same,residual activity,[10],23%
CCCCc1c(-c2ccc(OC)cc2)[nH]c2nccnc12,residual activity,[3],101%
same,residual activity,[4],90%
same,residual activity,[5],104%
same,residual activity,[6],102%
same,residual activity,[8],106%
same,residual activity,[10],106%
Nc1ncnc2[nH]nc(Nc3ccc(F)cc3)c12,residual activity,[1],108%
same,residual activity,[3],122%
same,residual activity,[4],110%
same,residual activity,[5],113%
same,residual activity,[6],99%
same,residual activity,[9],104%
same,residual activity,[10],91%
CCN1/C(=C/C(C)=O)Sc2ccc(OC)cc21,residual activity,[6],82%
CC(C)N(CCC(=O)c1ccc2ccccc2c1)Cc1ccccc1,residual activity,[8],85%
CCOc1nc(NC(=O)Cc2cc(OC)ccc2OC)cc(N)c1C#N,residual activity,[9],118%
O=C(c1cc2cc(O)ccc2[nH]1)c1cc2cc(O)ccc2[nH]1,residual activity,[8],56%
same,residual activity,[9],100%
same,residual activity,[10],83%
CN(C)S(=O)(=O)c1ccc2c(c1)/C(=C/c1cc3c([nH]1)CCCC3)C(=O)N2,residual activity,[5],116%
same,residual activity,[10],121%
O=C1Nc2ccc(Cl)cc2/C1=C/c1cc(Cl)c(O)c(Cl)c1,residual activity,[6],90%
same,residual activity,[9],100%
same,residual activity,[10],100%
CN([C@@H](Cc1ccc(OS(=O)(=O)c2cccc3cnccc23)cc1)C(=O)N1CCN(c2ccccc2)CC1)S(=O)(=O)c1cccc2cnccc12,residual activity,[7],99%
same,residual activity,[8],99%
O=C(Nc1nc2ccccc2n1CCN1CCOCC1)c1cccc([N+](=O)[O-])c1,residual activity,[1],104%
same,residual activity,[2],102%
same,residual activity,[7],105%
same,residual activity,[8],102%
same,residual activity,[10],103%
CCN(CC)CCNC(=O)c1c(C)[nH]c(/C=C2\C(=O)Nc3ccc(Cl)cc32)c1C,residual activity,[3],125%
same,residual activity,[4],117%
same,residual activity,[8],51%
same,residual activity,[10],68%
N#C/C(=C\c1ccc(O)c(O)c1)C(=O)NCc1ccccc1,residual activity,[7],124%
same,residual activity,[8],102%
O=S(=O)(c1cccc2cnccc12)N1CCCNCC1,residual activity,[3],75%
same,residual activity,[4],46%
same,residual activity,[6],67%
same,residual activity,[8],63%
same,residual activity,[9],85%
same,residual activity,[10],32%
Fc1ccc(-c2nc3n(c2-c2ccncc2)CCS3)cc1,residual activity,[4],82%
same,residual activity,[10],85%
Nc1nccc(-c2c(-c3ccc(F)cc3)ncn2C2CCNCC2)n1,residual activity,[3],115%
same,residual activity,[4],69%
same,residual activity,[8],63%
CCCCc1c(-c2ccc(O)cc2)[nH]c2nccnc12,residual activity,[1],97%
same,residual activity,[2],100%
same,residual activity,[9],97%
same,residual activity,[10],100%
O=C1NC(=O)C(c2cn(CCCO)c3ncccc23)=C1c1cnccn1,residual activity,[7],92%
same,residual activity,[8],91%
same,residual activity,[9],97%
same,residual activity,[10],91%
CCOC(=O)c1c(C)[nH]c(/C=C2\C(=O)Nc3ccccc32)c1C,residual activity,[9],96%
O=C1C(Cl)=C(N2C(=O)CCC2=O)C(=O)c2ccccc21,residual activity,[2],3%
same,residual activity,[8],77%
same,residual activity,[9],68%
same,residual activity,[10],60%
O=S(=O)(NCCNC/C=C/c1ccc(Br)cc1)c1cccc2cnccc12,residual activity,[6],55%
same,residual activity,[8],38%
same,residual activity,[9],54%
same,residual activity,[10],11%
COc1cc2nccc(Oc3ccc(NC(=O)Nc4cc(C)on4)c(Cl)c3)c2cc1OC,residual activity,[2],101%
same,residual activity,[3],107%
same,residual activity,[4],97%
same,residual activity,[5],109%
same,residual activity,[6],104%
same,residual activity,[9],100%
same,residual activity,[10],106%
O=C(c1ccccc1)c1ccc(N2CCOCC2)cc1O,residual activity,[3],120%
same,residual activity,[4],113%
Nc1ncnc2c1cnn2-c1ccccc1,residual activity,[1],97%
same,residual activity,[2],97%
same,residual activity,[8],98%
same,residual activity,[9],99%
same,residual activity,[10],97%
N#Cc1c(NC(=O)c2cccc3ccccc23)sc2c1CCCC2,residual activity,[7],94%
N#C/C(=C1/Nc2ccccc2S1)c1ccnc(NCCc2cccnc2)n1,residual activity,[3],125%
same,residual activity,[4],121%
same,residual activity,[7],95%
same,residual activity,[8],100%
O=c1cc(N2CCNCC2)oc2c(-c3ccccc3)cccc12,residual activity,[2],102%
same,residual activity,[5],97%
same,residual activity,[6],95%
same,residual activity,[9],101%
same,residual activity,[10],102%
Nc1n[nH]c2nc3ccccc3nc12,residual activity,[9],85%
same,residual activity,[10],68%
NC(=O)c1cccc(-c2cc(Nc3ccc(OC(F)(F)F)cc3)ncn2)c1,residual activity,[5],92%
same,residual activity,[6],96%
Oc1cccc(-c2nc(N3CCOCC3)c3oc4ncccc4c3n2)c1,residual activity,[5],98%
same,residual activity,[9],94%
